About 8,800 targets were measured; listed, in parts, are those with a hit and a random draw of the rest. About 0.5% of all pairs of compound and target were hits. A number with no mark means an inactive call.

Common to all, as to test: log2 fold change, soluble protein after heating vs DMSO (PISA); higher = thermal stabilisation; K562 lysate, 10 uM; active = over 0.2 and 3.5 SD of the protein, either way, in both replicates (recomputed)
Compound in experiment [1]: C1=CC=C(C=C1)[C@H](COC2=CC3=C(C=C2)NC(=O)N3)NC(=O)C4=CC=CN(C4=O)CC5=CC(=C(C=C5)F)F
The essentials:
(§1)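 A 30 min treatment with 10 μM compound was applied to crude K562 extract at 1 mg/mL protein in PBS pH 7.4 with 1 mM MgCl2. Heating for 3 min spanned 48°C-58°C, after which aliquots were pooled, adjusted to 0.5% NP-40 at 4°C and spun at 21,000xg for 90 min. TMTpro 16plex LC-MS/MS of the supernatant, with channel sums equalised, gave values recorded as log-two fold change in thermal stability against solvent controls, from duplicates.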

Compound in experiment [2]: CC1=C(SC2=C1C(=N[C@H](C3=NN=C(N32)C)CC(=O)N)C4=CC=C(C=C4)Cl)C
In short, it runs like this:
as §1

Compound in experiment [3]: CC1=C2C(=CC=C1)N=C(N(C2=O)C3=CC=CC=C3C)CN4C=NC5=C(N=CN=C54)N
In short, it runs like this:
as §1

Compound in experiment [4]: Cc1sc2c(c1C)C(c1ccc(Cl)cc1)=N[C@@H](CC(=O)OC(C)(C)C)c1nnc(C)n1-2
In short, it runs like this:
as §1

Compound in experiment [5]: c1ccc([C@@H]2C[C@H]2NC2CCNCC2)cc1
The essentials:
as §1

Chain of UniProt Q8N960 (Q8N960 whole entry, looked up): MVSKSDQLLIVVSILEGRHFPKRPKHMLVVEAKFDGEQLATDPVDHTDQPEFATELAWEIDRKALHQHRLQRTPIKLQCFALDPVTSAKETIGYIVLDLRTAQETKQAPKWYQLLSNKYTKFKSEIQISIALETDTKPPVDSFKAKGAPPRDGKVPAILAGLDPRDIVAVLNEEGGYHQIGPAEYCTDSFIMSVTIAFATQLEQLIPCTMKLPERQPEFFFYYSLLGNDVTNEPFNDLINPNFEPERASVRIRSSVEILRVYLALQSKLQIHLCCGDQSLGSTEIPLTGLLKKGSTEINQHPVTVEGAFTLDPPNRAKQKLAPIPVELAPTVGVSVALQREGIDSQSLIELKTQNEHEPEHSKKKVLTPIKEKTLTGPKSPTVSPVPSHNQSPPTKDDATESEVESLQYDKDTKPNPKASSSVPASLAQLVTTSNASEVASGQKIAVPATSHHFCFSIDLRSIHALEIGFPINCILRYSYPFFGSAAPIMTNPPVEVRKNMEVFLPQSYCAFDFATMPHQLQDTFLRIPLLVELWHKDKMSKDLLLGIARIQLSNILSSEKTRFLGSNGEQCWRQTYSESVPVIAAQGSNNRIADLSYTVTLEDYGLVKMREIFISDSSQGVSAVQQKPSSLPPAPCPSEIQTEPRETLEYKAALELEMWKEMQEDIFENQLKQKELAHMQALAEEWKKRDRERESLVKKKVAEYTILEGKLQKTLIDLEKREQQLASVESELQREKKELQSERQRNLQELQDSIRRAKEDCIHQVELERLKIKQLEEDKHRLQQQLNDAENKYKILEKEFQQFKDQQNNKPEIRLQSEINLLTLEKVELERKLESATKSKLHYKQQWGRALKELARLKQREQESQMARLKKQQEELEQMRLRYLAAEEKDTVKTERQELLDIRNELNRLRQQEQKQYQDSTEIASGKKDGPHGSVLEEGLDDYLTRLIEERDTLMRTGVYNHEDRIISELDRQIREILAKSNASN
Chain of UniProt O43303 (O43303 whole entry, looked up): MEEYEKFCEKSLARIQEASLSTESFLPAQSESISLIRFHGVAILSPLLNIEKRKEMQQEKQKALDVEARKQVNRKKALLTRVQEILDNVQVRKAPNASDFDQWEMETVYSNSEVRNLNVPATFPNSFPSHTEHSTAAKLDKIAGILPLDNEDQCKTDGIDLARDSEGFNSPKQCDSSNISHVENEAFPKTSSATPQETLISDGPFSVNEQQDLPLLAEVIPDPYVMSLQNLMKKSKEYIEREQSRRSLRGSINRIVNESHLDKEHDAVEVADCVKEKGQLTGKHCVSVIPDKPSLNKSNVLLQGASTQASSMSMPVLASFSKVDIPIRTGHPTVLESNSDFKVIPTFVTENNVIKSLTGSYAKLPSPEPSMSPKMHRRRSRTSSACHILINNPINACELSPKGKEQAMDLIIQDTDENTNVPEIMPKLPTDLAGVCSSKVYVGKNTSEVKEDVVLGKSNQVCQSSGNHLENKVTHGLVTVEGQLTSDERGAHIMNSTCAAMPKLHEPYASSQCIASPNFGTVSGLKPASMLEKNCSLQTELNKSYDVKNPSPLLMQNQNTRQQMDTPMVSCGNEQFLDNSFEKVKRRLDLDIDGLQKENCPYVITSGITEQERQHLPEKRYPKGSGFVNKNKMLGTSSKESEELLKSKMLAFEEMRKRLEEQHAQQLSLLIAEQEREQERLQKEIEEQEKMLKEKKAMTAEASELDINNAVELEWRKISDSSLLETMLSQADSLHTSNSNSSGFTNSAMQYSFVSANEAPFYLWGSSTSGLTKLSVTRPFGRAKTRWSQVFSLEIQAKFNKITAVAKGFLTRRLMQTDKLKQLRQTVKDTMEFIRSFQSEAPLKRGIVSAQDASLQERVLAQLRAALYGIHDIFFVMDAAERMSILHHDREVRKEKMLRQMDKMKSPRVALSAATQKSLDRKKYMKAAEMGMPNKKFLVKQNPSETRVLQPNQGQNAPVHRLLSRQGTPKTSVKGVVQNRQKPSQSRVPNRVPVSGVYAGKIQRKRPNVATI
Chain of UniProt Q96RR4 (Q96RR4 whole entry, looked up): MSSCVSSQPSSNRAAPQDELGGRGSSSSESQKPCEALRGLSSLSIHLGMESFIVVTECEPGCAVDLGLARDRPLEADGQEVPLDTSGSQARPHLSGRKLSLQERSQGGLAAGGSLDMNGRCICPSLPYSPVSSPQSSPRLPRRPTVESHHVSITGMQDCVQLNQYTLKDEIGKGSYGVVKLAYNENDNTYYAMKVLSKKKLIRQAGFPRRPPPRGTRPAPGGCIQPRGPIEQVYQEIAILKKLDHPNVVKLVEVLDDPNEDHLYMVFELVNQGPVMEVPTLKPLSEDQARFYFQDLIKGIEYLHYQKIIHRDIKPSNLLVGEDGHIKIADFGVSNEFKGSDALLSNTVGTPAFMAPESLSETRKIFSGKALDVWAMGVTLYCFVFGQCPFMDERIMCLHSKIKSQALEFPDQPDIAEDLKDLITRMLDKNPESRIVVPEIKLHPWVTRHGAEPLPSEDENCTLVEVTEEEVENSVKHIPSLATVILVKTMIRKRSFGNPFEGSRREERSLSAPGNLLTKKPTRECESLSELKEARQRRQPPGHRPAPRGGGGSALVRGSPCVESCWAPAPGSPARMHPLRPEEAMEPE
Chain of UniProt P56945 (P56945 whole entry, looked up): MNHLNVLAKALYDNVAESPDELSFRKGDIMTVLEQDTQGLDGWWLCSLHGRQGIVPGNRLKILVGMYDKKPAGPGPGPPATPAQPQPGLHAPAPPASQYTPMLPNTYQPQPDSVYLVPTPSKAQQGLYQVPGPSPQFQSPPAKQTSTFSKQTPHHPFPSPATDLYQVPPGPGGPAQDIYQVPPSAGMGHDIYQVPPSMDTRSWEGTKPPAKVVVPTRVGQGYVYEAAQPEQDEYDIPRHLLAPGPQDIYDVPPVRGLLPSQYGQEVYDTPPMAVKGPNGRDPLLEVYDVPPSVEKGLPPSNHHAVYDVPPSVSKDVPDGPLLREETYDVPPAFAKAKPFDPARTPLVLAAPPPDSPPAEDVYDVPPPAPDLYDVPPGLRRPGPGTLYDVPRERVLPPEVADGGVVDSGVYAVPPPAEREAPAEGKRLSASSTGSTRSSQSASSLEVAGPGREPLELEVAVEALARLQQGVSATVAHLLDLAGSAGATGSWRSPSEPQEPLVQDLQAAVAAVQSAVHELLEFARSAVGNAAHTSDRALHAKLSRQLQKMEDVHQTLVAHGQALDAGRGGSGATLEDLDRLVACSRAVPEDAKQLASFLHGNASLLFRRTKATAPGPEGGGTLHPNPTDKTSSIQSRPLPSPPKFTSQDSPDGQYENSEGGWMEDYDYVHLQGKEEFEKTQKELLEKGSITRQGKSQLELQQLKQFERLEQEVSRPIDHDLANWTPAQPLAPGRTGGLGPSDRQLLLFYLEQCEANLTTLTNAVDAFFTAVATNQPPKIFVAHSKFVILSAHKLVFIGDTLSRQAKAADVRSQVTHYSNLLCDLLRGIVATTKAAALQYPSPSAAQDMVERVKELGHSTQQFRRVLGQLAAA
Chain of UniProt P30307 (P30307 whole entry, looked up): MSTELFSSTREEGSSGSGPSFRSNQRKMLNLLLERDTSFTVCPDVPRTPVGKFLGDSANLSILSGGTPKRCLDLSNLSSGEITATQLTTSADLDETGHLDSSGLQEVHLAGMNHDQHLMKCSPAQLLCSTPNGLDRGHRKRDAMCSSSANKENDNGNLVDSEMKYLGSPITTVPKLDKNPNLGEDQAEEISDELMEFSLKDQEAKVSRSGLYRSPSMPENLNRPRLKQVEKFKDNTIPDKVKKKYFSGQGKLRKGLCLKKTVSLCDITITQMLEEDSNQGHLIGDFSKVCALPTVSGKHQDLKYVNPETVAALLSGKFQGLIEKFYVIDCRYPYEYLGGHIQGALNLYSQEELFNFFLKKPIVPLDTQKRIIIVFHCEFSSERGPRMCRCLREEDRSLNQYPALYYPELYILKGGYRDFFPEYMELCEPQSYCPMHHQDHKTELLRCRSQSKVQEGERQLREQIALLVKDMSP
Chain of UniProt Q8NBU5 (Q8NBU5 whole entry, looked up): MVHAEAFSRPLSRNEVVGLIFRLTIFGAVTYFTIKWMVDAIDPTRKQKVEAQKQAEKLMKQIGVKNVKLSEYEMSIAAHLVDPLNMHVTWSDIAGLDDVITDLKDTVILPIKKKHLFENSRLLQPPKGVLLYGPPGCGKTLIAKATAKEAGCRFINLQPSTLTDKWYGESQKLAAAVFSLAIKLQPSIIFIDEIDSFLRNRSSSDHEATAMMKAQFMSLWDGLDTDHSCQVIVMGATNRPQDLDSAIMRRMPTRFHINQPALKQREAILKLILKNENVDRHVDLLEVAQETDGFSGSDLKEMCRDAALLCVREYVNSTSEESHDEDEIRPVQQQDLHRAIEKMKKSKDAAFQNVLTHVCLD
Chain of UniProt Q06187 (Q06187 whole entry, looked up): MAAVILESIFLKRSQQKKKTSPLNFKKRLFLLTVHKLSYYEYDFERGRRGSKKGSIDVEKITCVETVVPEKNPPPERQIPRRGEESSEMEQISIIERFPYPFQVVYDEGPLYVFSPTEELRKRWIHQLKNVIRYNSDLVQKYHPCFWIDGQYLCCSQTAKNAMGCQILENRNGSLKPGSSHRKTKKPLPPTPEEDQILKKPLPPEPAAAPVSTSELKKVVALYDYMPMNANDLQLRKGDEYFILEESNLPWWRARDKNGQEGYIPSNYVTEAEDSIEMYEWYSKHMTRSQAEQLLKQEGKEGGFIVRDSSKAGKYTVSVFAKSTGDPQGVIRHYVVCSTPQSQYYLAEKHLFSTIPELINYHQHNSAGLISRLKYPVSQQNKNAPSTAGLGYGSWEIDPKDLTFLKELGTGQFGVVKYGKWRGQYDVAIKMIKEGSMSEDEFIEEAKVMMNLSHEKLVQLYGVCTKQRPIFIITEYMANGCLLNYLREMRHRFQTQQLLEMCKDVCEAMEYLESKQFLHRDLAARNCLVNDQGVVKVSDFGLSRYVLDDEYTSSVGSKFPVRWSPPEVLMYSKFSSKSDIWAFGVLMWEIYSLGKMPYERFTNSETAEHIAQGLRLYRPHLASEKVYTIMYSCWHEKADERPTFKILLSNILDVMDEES

Regarding AURKA (UniProt O14965), the log2 fold change in experiment [1] was -0.053; in experiment [2], -0.001; in experiment [3], -0.042; in experiment [4], -0.055; in experiment [5], -0.157.
The like results for C2CD5 isoform 3 (UniProt Q86YS7) were, in that order, 0.015, 0.059, 0.014, -0.009 and -0.169.
In the case of CCDC130 (UniProt P13994), the log2 fold change in experiment [1] was 0.01; in experiment [2], 0.038.
Consider CEP120 (UniProt Q8N960), for which the log2 fold change in experiment [1] was -0.074; in experiment [2], 0.097; in experiment [3], 0.145; in experiment [4], -0.169; in experiment [5] it was 0.184.
The like results for CDC42EP4 (UniProt Q9H3Q1) were, in that order, 0.113, -0.084, -0.098, 0.004 and -0.036.
The like results for CAD (UniProt P27708) were, in that order, -0.011, 0.009, 0.003, 0.022 and 0.002.
Turning to CBX1 (UniProt P83916), the log2 fold change is 0.031 in experiment [1]; -0.03 in experiment [2]; 0.032 in experiment [3]; 0.009 in experiment [4]; 0.13 in experiment [5].
With ATAD1 (UniProt Q8NBU5), the log2 fold change is -0.052 in experiment [1]; 0.032 in experiment [2]; -0.015 in experiment [3]; -0.092 in experiment [4]; 0.002 in experiment [5].
The like results for CDS2 (UniProt O95674) were, in that order, 0.01, 0.004, -0.056, -0.034 and -0.024.
For the target CCP110 (UniProt O43303), the log2 fold change in experiment [1] was -0.026; in experiment [2], 0.093; in experiment [3], 0.104; in experiment [4], -0.143.
For CDC40 (UniProt O60508), the log2 fold change was 0.036 in experiment [1]; 0.003 in experiment [2]; -0.099 in experiment [3]; 0.099 in experiment [4]; -0.03 in experiment [5].
Regarding CAPNS1 (UniProt U3KPR7), the log2 fold change in experiment [1] was 0.019; in experiment [2], 0.122.
For CCPG1 isoform 5 (UniProt Q9ULG6), the log2 fold change is -0.069 in experiment [1]; -0.118 in experiment [2]; 0.046 in experiment [3]; -0.082 in experiment [4]; -0.026 in experiment [5].
The like results for CDCA8 (UniProt Q53HL2) were, in that order, 0.038, 0.037, -0.213, -0.048 and 0.104.
Consider BCAR1 isoform 6 (UniProt P56945), for which the log2 fold change was 0.01 in experiment [1]; 0.013 in experiment [2]; -0.045 in experiment [3]; -0.043 in experiment [4]; 0.107 in experiment [5].
The like results for ATG4A (UniProt Q8WYN0) were, in that order, 0.008, 0.022, 0.068, -0.01 and -0.103.
The like results for CANX isoform 2 (UniProt P27824) were, in that order, 0.05, -0.022, -0.005, -0.027 and -0.046.
The like results for CAMLG (UniProt P49069) were, in that order, 0.058, 0.003, 0.018, 0.05 and 0.074.
On to BRD3 (UniProt Q15059), for which the log2 fold change in experiment [1] was 0.027; in experiment [2] it was 0.631 (active); in experiment [3], 0.112; in experiment [4], 0.5 (active); in experiment [5] it was -0.167.
Take ATXN2 (UniProt Q99700): the log2 fold change in experiment [1] was 0.013; in experiment [2], 0.016; in experiment [3], 0.075; in experiment [4], -0.02; in experiment [5] it was -0.021.
The like results for CAMKK2 (UniProt Q96RR4) were, in that order, 0.002, -0.047, 0.072, 0.051 and -0.013.
As to C16orf70 (UniProt Q9BSU1), the log2 fold change was -0.007 in experiment [1], -0.073 in experiment [2], -0.071 in experiment [3] and 0.033 in experiment [4].
Regarding BTK isoform 2 (UniProt Q06187), the log2 fold change in experiment [1] is -0.049; in experiment [2], -0.033; in experiment [3] it was 0.012; in experiment [4], -0.002; in experiment [5], -0.064.
The like results for ATP9B (UniProt O43861) were, in that order, 0.109, -0.028, 0.015, -0.019 and -0.079.
The like results for CDC25C (UniProt P30307) were, in that order, 0.018, -0.011, 0.023, 0.07 and 0.027.

The values are drawn from the supplement of paper PMC10849652.
